Here are results for 40 sequences from the supplement of paper PMC6555819.

The subject of this experiment is VDR:RXRa (NR concentration 270 nM, RXRa partner concentration 90 nM). The experiment is described as follows: PBM binding z-score (relative to random genomic background probes); higher = stronger binding; sequences stand for … in GC…GCGATTGACAGCGTAGAATGAAGG
Here is the method: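 Protein-binding microarray (Agilent 4x180K custom design, double-stranded 60-nt probes: 5' GC cap, 34-nt variable region, 24-nt constant primer region; full probe sequence given). Purified or IVT nuclear receptor:RXRα heterodimers (3:1 NR:RXRα, mostly 270:90 nM) or homodimers were incubated for 1 h in PBS with 2% milk and no ligand, then detected with Alexa488 antibodies. Fluorescence from o1-orientation probes (~5 replicates averaged) was converted to z-scores against 500 random hg19 background probes. Variable regions are seed direct-repeat (DR0–DR5) sites, all their single-nucleotide variants and half-site ablations.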
Sequence TCTATTAGTTGATAAGGGCAACCGAAACAGCGGA returned a PBM binding z-score of 0.713. The figure for ACTAGCAGGCCAAGGGTCAATCAAGATTAGTCCG is 2.66; for GCAGACAGGTGAAACGCAAGTAACTCAGGGTGGC it is -0.526. The figure for CGTCCAAGGTCAAGGACAGTGAAAGAGACTCGAA is 3.75.

In turn, ATCGAAAGGTCGTGAGGTGAGTGTACAGAAAGGC returned a PBM binding z-score of 3.63. Under CCGTACGGGTCACGAGGTTATAGCACGACGAGCG stands 5.23; under AACTCTAGGTAACCAAGTTCAGTGAATGCCGAAC, 3.64; under ATGTGTAGGTTAGCTGGGGTCATTCAGACTAGGC, 6.24. Under ATCGAAAGGTCGGCGAGGTGAGTATACACCGTTT stands 4.48.

TAGCCTAGGTCATGTGCCAGTATACCACGCGAAC came in with a PBM binding z-score of 2.35. Under CCTTACGGGTCACTCCAGGTTGTAGCATCGGAGT stands 3.62.

Sequence AGAAAGAGGTTATACGTAGATCAGGGAAGAAAGT registered a PBM binding z-score of 1.4. Under TGTCAAAGTTTAAAGGTAACGTAAGTATCCACAC stands 1.33; under ACTAGTTGGTCAGCTGAGGTCACATACAATTCGG, 4.21. In the case of CCAGACGGGTGAAAGGTAACTCAGTCTGGTACGC, the PBM binding z-score stood at 0.319. Under GCTCGGATGACAAGGTCAGAGCTTTGTCCGTAGA stands 0.722; under TCGAGTAGCTTACCAATGGGGCATTCAGCTTTCT, -0.487. As to GCTATTAGTTGAAAGGGCAATCGAATGATTCTCG, the PBM binding z-score is 0.219. The figure for TCTATTAGTTGATTAGGCCAACCGAAACAGCGGA is 0.618; for CCAGACAGGTGAAAGGTACCTCAGTCTGGTACGC it is 0.0967. Under CCGAGGAGGTTATGGGGCATTCAGGCAACGGTGA stands 0.925; under CTCCAAAGGTCGTGCTCAGGTGAGTATACCAAAC, 3.59; under ATATGTAGGTTATAGGGTCATTCAGTTTGCGCAT, 5.98. TGTCAAAGTTCAAAGGAAACGTAAGTATCCACAC returned a PBM binding z-score of 3.86.

Turning to CCTACTGGGCCAAAGGTCATTTATTCCAATGCTC, the PBM binding z-score was 4.34. Under TAGCTTAGGTCATGCGGGCCAGTATAGTGTCGGC stands 3.13. Under GCGACTGGGGCAAAGCAGGTTATCATAAGGTTGG stands 0.334; under TCATATAGGTAAATGCTAGTTGAAAGTCCGATCT, 1.07. Under ATCGAAAGGTCGACGAGGTGAGTGTACACCGTTT stands 5.55. The sequence AGTCGAAGTTCAGGACGAGGTAACGTAAAGCACG returned a PBM binding z-score of 1.15. Take AGATTGAGGTTAAGATCAGGGAAACAGAATACAT: the PBM binding z-score was 1.42.

The sequence TCTGCTAGGTCAGTTGGTCAGCCAACGAGCTGCC showed a PBM binding z-score of -0.0135.

As for CAGCCTAGATCAGGGCCAGTATAGGAGGAACGTT, the PBM binding z-score is -0.746.

With ACTTACGGGTCAACGAGGTTAAAGCACGCGTATA, the PBM binding z-score turned out to be 7.52. Under TTACCAAGGTGAAAGGTCGTCGATGCACGCCTTG stands 3.09.

AGTCAAAGTTCATCTAGGTAACGCAAGATATGCT returned a PBM binding z-score of 4.91.

As for TCGAGTAGATTACCAATGGGGCATTCAGCTTTCT, the PBM binding z-score is -0.414.

TCTTGGAGATCAAGCAGGTTAAGAAAGCCTGAGT yielded a PBM binding z-score of 1.04. The figure for CCGACTGAGGCAAAGGTTACCATACTCAGTACGA is 1.07; for CAAACTAGGTTAAAGGTCAAAGTCGAGCCAACCA it is 5.47.
